Compound activity (PubChem BioAssay)
Most compounds without a hit are left out; they make up all but 18% or so of the library.
DT40 TDP1 no CPT – qHTS for Inhibitors of human tyrosyl-DNA phosphodiesterase 1 (TDP1): qHTS in cells in absence of CPT; DT40 Tdp1-/- hTDP1 cells, no CPT, ATP luminescence, 48 h; Potency, µM (highest dose often 46.2 µM), most hits filed as inhibitors; actives 15% (n = 420,000); further: nearly all actives have a fitted effect of over 55% in size
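Camptothecin absent (DMSO only). Human TDP1-complemented DT40 knockout cells, 400 cells/well, 37 °C for minimum 48 hr; ATP measured via CellTiter-Glo, 30 min dark incubation, luminescence.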
TDP1 cell CPT – growth inhibition of DT40 Tdp1-/-;hTDP1 cells with camptothecin (screen for TDP1 inhibitors) | actives 12% (n = 420,000) | Potency, µM (series often up to 46.2 µM), usual class: inhibitors | chicken DT40 Tdp1-/-;hTDP1 cells + 20 nM CPT, ATP luminescence, 48 h; further: nearly all actives have a fitted effect of over 55% in size
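Chicken DT40 Tdp1-/- cells stably complemented with human TDP1 were seeded at 400 cells/well in medium containing 20 nM camptothecin, exposed to pin-transferred compounds, and grown at 37 °C for at least 48 hr. Viability was read as ATP luminescence.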
TDP1 block – TDP1 (human) enzyme inhibition; Q9NUW8; recombinant TDP1, AlphaScreen DNA substrate cleavage; Potency, µM (doses to about 130 µM), hits mostly inhibitors; actives 0.28% (n = 350,000); AID 485290; further: nearly all actives have a fitted effect of over 40% in size
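Recombinant human Tdp1 (E. coli-expressed, 1 nM final) preincubated with compounds 15 min at room temperature, then 5'-biotin/3'-phosphotyrosine-FITC DNA substrate (15 nM final) added for 5 min. AlphaScreen beads (10 ug/ml final) added 10 min; cleavage lowers signal.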
CtBP-E1A inh – CtBP/E1A binding inhibition; AlphaScreen GST-E1A/His-CtBP binding, 1536-well; active compounds read low; activity change, % (test concentration not listed); actives 0.49% (n = 340,000); AID 651724; in the data active means activity change below about -65%; inconclusive means mostly about -30% to -63%
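In 5 uL wells, 23 nL compound meets equimolar GST-E1A and His-CtBP (5X stock 125 nM each) for 2 h, 37 °C. Beads (5X, 50 ug/mL) then 1 h, 37 °C, dark.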
Six1-Eya2 blk – blocks human Six1 binding to Eya2. Q15475+O00167. AlphaScreen GST-Six1/His-Eya2 binding, biochemical; active compounds read low. activity change, % (test concentration not listed). actives 0.56% (n = 360,000); in the data active means activity change below about -65%; inconclusive means mostly about -30% to -63%
Target sequence (O00167 whole entry, looked up): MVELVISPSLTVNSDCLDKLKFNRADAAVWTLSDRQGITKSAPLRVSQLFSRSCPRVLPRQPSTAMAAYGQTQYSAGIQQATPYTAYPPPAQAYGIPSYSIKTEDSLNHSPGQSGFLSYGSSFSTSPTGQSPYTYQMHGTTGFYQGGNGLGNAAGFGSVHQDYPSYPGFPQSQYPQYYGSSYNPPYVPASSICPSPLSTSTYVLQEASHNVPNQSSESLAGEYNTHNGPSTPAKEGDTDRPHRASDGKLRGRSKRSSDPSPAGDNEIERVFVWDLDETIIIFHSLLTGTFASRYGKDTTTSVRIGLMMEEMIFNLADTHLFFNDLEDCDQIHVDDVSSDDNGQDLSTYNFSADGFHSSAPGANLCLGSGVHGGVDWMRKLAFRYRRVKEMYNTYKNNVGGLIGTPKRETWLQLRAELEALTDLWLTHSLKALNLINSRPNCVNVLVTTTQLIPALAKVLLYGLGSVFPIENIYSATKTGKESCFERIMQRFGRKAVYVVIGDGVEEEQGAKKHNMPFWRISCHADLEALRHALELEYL
Target sequence (Q15475 whole entry, looked up): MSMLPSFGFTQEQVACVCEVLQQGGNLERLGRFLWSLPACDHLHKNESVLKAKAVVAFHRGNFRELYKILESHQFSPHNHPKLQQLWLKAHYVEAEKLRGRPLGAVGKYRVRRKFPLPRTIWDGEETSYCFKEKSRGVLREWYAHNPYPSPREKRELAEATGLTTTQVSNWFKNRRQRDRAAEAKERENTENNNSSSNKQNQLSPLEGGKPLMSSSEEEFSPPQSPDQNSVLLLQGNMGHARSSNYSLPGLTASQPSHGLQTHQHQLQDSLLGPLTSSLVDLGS
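GST-Six1 + His-Eya2 (5X stock: 250/500 nM); Tris pH 8.0, 300 mM NaCl, 0.05% BSA, 0.02% Tween 20; GSH donor/Ni acceptor beads; 1 h 37 °C dark; AlphaScreen readout.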
IL1B secr inh – inhibitors of inflammasome signaling (IL-1 beta secretion); THP-1 LPS/ATP IL-1B secretion, AlphaLISA, 16 h; active compounds read low; actives 4.7% (n = 360,000); activity change, % at 57.5 µM; AID 743279; in the data active means activity change below about -50%; inconclusive means mostly about -30% to -49%
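Secreted IL-1B measured by AlphaLISA bead assay after 16 h compound exposure of THP-1 cells; compounds (final up to 57.5 uM) added 1 h before LPS (250 ng/mL) and ATP (1.25 mM) stimulation; lower signal means less secretion.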
Of the large screens only hits and unclear results are named; the others gave an inactive call. Unless noted, the call rests on the fitted dose curve; in most records, active means well fitted curve in the direction sought with a large enough effect; inconclusive means small, poorly fitted or top-dose-only effect, or another doubt; inactive means no such curve, though single readings can be large; an effect the other way counts as inactive or inconclusive.

CC1=C(C(=O)N2CCOCC2)CC(CC(=O)NC2CCCC2)C(=O)N1Cc1ccc(F)cc1 (stereo not drawn)	none (no result: TDP1 block)
CCOC(=O)C1CCN(c2nc3ccccc3nc2C(C#N)C(=O)OC(C)C)CC1 (stereo not drawn)	DT40 TDP1 no CPT 11.6µM, TDP1 cell CPT 16.4µM
CCCc1cc2c(=O)c(-c3ccc4c(c3)OCCO4)c(C)oc2cc1OS(C)(=O)=O	DT40 TDP1 no CPT 23µM, TDP1 cell CPT 18µM
COc1ccc(OC)c(C2C(C(=O)c3ccc(C)o3)=C(O)C(=O)N2CCN2CCOCC2)c1 (stereo not drawn)	none
Cc1ccc(NC(=O)CSCC(=O)Nc2cccc(S(=O)(=O)N3CCCCCC3)c2)cc1	DT40 TDP1 no CPT inconclusive, TDP1 cell CPT 20.6µM (no result: CtBP-E1A inh)
O=C(c1ccc(N2CCOCC2)c([N+](=O)[O-])c1)N1CCCCC1	none
CNC(=O)CN(CCc1ccccc1)S(=O)(=O)c1ccc(OC)cc1	none (no result: TDP1 block)
COc1ccc(CNC(=O)CN2C(=O)C(c3ccccc3)Oc3cccnc32)cc1 (stereo not drawn)	DT40 TDP1 no CPT inconclusive (no result: TDP1 block)
Cc1cccc(NC(=O)NC2(C(=O)NCc3ccco3)CCCCC2)c1	none (no result: TDP1 block)
O=C(c1cc(Cl)cc(Cl)c1)N1CCC(=O)N([C@H](COCc2ccccc2)Cc2ccccc2)CC1	DT40 TDP1 no CPT inconclusive, TDP1 cell CPT inconclusive, IL1B secr inh inconclusive (no result: TDP1 block)
O=C(C[n+]1ccccc1Br)c1ccc2c(c1)CCCC2	DT40 TDP1 no CPT 20µM, TDP1 cell CPT inconclusive (no result: TDP1 block, CtBP-E1A inh, Six1-Eya2 blk, IL1B secr inh)
CCc1nn(CC(=O)NC(C)CC)c(=O)c2cc3occc3n12 (stereo not drawn)	none (no result: CtBP-E1A inh, Six1-Eya2 blk, IL1B secr inh)
COc1ccc2c(-c3ccc(S(N)(=O)=O)cc3)c(-c3ccc(S(C)(=O)=O)cc3)sc2c1	DT40 TDP1 no CPT inconclusive, TDP1 cell CPT 23µM
C/C(=N\Nc1ccc2nncn2n1)c1ccccn1	DT40 TDP1 no CPT 4.6µM, TDP1 cell CPT 2.3µM, CtBP-E1A inh -95, Six1-Eya2 blk -91
CC1=CC(=O)[C@H]2C(C)(C)CCC[C@]2(C)[C@@]1(O)CO	none
Cc1cc(C)c(NS(=O)(=O)c2cc(-c3onc(C)c3C)ccc2C)c(C)c1	DT40 TDP1 no CPT 8.2µM, TDP1 cell CPT 13µM (no result: CtBP-E1A inh, Six1-Eya2 blk, IL1B secr inh)
Cc1ccc(Cn2c(=N)n(CC(O)COc3ccccc3)c3ccccc32)cc1 (stereo not drawn)	DT40 TDP1 no CPT 9.2µM, TDP1 cell CPT 18µM
COc1ccc(-c2cn[nH]c2-c2ccc(OCc3ccc([N+](=O)[O-])cc3)cc2O)cc1	DT40 TDP1 no CPT 16.4µM, TDP1 cell CPT inconclusive, CtBP-E1A inh inconclusive, IL1B secr inh -55.6
O=C(NCc1cccc(Cl)c1)c1oc(=O)c2ccccc2c1-c1ccccc1	none (no result: CtBP-E1A inh, Six1-Eya2 blk, IL1B secr inh)
Cn1c(=O)n(CCc2ccccc2)c2ccccc21	none (no result: TDP1 block)
CCOC(=O)/C(N=Nc1sc(C(=O)OC)c(C)c1C(=O)OCC)=C(\O)CCl	DT40 TDP1 no CPT 15µM, TDP1 cell CPT inconclusive
Cn1nc(C(F)(F)F)c(-c2ccc(Br)cc2)c1NC(=O)CSCC(=O)O	none (no result: TDP1 block)
Nc1c(C(=O)Nc2ccccc2)sc2nc3c(c(-c4ccco4)c12)CCC3	DT40 TDP1 no CPT 9.2µM, TDP1 cell CPT 8.2µM
O=C1c2ccccc2C(=O)N1CCCc1nc2ccccc2c(=O)n1Cc1ccco1	DT40 TDP1 no CPT 16.4µM, TDP1 cell CPT 20.6µM
CO[C@H]1C[C@@H]2CC[C@@H](C)[C@@](O)(O2)C(=O)C(=O)N2CCCC[C@H]2C(=O)O[C@H]([C@H](C)C[C@@H]2CC[C@@H](OCCO)[C@H](OC)C2)CC(=O)[C@H](C)/C=C(\C)[C@@H](O)[C@@H](OC)C(=O)[C@H](C)C[C@H](C)/C=C/C=C/C=C/1C	DT40 TDP1 no CPT 0.027µM, TDP1 cell CPT 0.042µM (no result: TDP1 block, CtBP-E1A inh, Six1-Eya2 blk, IL1B secr inh)
CCCCCc1cc(=O)oc2c(C(CCN3CCCC3)c3cc(OC)c(OC)c(OC)c3)c(OC)cc(OC)c12 (stereo not drawn)	DT40 TDP1 no CPT 16µM, TDP1 cell CPT 5.8µM (no result: TDP1 block)
